Screens (PubChem BioAssay)
In the library only some 4.1% were active in any assay of this set; here they are far more common.
hcDAF12 agonist – activates DAF-12 receptor from parasite H. contortus. HEK293 hcDAF-12 lit1-tk-luc reporter, luminescence; 0% DMSO, 100% Δ7-dafachronic acid. activation, % at 6.8 µM. actives 1.4% (n = 370,000). AID 652067;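 active = activation above the mean of all tested compounds plus 3 SD, cut at about 5.5% in these data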;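 note: 100% = response to 3 µM Δ7-dafachronic acid high control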
hgDAF-12 ag – agonists of H. glycines DAF-12 nuclear receptor. actives 1.8% (n = 370,000). HEK293 GAL4-hgDAF12 UAS-luciferase reporter, agonist luminescence; normalized to butyrate control. activation, % at 6.8 µM;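 active = activation above a cutoff set at the mean of all screened compounds plus 3 SD, cut at about 10% in these data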;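 note: 0% = DMSO wells and 100% = sodium butyrate wells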
ssDAF-12 act – S. stercoralis DAF-12 activation, primary screen. HEK293 ssDAF-12/GRIP1 lit1-tk-luc reporter, luminescence; % of 3 µM dafachronic acid response. activation, % at 6.8 µM. actives 1% (n = 370,000);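 active = activation above the mean over all tested compounds plus 3 SD, cut at about 0.9% in these data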;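 note: 0% = DMSO-only wells and 100% = 3 µM delta7-dafachronic acid wells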
DAX1 inh-1 – blocks DAX1 repression of SF-1 activated StAR promoter; actives 1.1% (n = 370,000); inhibition, % at 6.8 µM; HEK293T StAR-luciferase reporter, SF-1/DAX-1 repression relief;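 active = inhibition above the mean over all tested compounds plus 3 SD, cut at about 3.6% in these data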;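 note: 0% = DAX-1 cells with DMSO and 100% = cells lacking DAX-1 with DMSO; higher inhibition means more luminescence from relief of DAX-1 repression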
DAX1 inh-2 – inhibits human nuclear receptor DAX1 | P51843 | HEK293 Gal4-DAX1 luciferase reporter, luminescence | inhibition, % at 6.75 µM | actives 0.99% (n = 340,000) | AID 504766;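 active = inhibition above the mean over all tested compounds plus 3 SD, cut at about 4.2% in these data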;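 note: 0% = DAX1-transfected cells with DMSO and 100% = empty-vector control cells with DMSO; inhibition shows as a rise in luminescence from relieved DAX1 repression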
hgDAF12 ag – confirmation of H. glycines DAF-12 agonists | shares compounds with hgDAF-12 ag | activation, % at 6.8 µM | actives 80% (n = 3,300) | HEK293 GAL4-hgDAF12 luciferase reporter, agonist mode; percent of butyrate response | AID 743050;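 active = mean activation over triplicate wells above the hit cutoff derived from the earlier primary screen, cut at about 11% in these data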;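 note: 0% = DMSO low control and 100% = 2 mM sodium butyrate high control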
LXR ag 2 – counter-screen for DAF-12 agonists: agonists of human LXR-beta; HEK293 Gal4-LXR luciferase reporter, 24 h; activation, % at 6.8 µM; shares compounds with hgDAF-12 ag; 3,300 tested, under 10 active;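 active = mean activation of the triplicate above a set limit carried over from the primary screen, none filed active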
Target sequence (P55055 whole entry, looked up, the tested form may be a part): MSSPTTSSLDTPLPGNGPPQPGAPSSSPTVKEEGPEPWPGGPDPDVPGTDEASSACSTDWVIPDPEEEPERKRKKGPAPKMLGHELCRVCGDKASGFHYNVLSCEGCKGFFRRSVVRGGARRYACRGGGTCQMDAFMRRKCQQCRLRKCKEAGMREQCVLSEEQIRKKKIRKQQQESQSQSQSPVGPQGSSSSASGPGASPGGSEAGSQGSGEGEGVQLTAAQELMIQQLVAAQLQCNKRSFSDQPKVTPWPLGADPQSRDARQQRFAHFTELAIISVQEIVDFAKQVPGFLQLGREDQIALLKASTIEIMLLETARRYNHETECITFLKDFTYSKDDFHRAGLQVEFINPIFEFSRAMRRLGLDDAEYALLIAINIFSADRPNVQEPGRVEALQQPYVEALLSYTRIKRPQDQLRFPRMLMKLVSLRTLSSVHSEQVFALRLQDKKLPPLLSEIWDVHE
The depositor's hits bear a star; nt = no result shown.

SMILES	hcDAF12 agonist	hgDAF-12 ag	ssDAF-12 act	DAX1 inh-1	DAX1 inh-2	hgDAF12 ag	LXR ag 2
O=C(Nc1ccccc1)O/N=C/c1ccc(F)cc1	4	15*	0	3	3	16*	1
Cc1ccc(NC(=O)C2CCCN2S(=O)(=O)c2cccnc2)cc1C (stereo not drawn)	-3	-2	-2	-1	nt	nt	nt
CCC(C)c1ccc(OCc2ccc(C(=O)OC)o2)cc1 (stereo not drawn)	4	15*	1.0*	3	4	18*	1
CN(Cc1ccc(Cl)cc1)C(c1cc2ccccc2o1)c1nnnn1C(C)(C)C (stereo not drawn)	-2	0	-1	-2	nt	nt	nt
O=C(Nc1ccccn1)c1csc2c1CCCC2	6.0*	19*	0	3	1	16*	1
O=C1c2ccccc2NC(c2ccccc2)N1/N=C/c1ccccc1 (stereo not drawn)	5	15*	1	3	1	15*	1
Cc1ccc(SCn2nnc3ccccc3c2=O)c(C)c1	0	14*	-1	1	1	12*	0
O=C1N(Cc2ccccc2)c2ccccc2C12CCCc1sc(CCc3ccccc3)nc12 (stereo not drawn)	-2	-1	-2	0	nt	nt	nt
COC(CNC(=O)[C@H](Cc1c[nH]c2ccccc12)NC1(C(=O)NCc2ccccc2)CCCCC1)OC	-2	-4	-1	nt	nt	nt	nt
O=c1[nH]cnc2cc(-c3ccccc3)sc12	1	13*	-1	2	0	11*	0
CCCCCNC(=O)C(c1cc2ccccc2o1)n1c(=O)c(-c2ccccc2)nc2ccccc21 (stereo not drawn)	3	1	0	0	nt	nt	nt
Cc1ccc(NC(=O)Nc2cnc3ccccc3c2)cc1	5	15*	1	3.7*	3	20*	1
O=C(N/N=C/C(Cl)=C/c1ccccc1)c1ccccn1	4	15*	0	3	3	12*	1
c1ccc(-n2c(SCc3cccc4ccccc34)nnc2-c2ccccn2)cc1	-4	-2	-1	-2	nt	nt	nt
CC(=O)/C=C(/C)NC(Cc1c[nH]c2ccccc12)C(=O)O (stereo not drawn)	2	3	0	1	0	nt	nt
COc1ccc2oc(C(=O)Nc3nc4ccccc4[nH]3)c(C)c2c1	5	25*	0	4.2*	2	18*	1
CC(=O)Oc1ccc(C(=O)[C@H]2[C@H]3C(=O)N(c4ccc5ccccc5c4)C(=O)[C@H]3[C@@H]3C=CC=NN32)cc1	4	14*	1	2	4	6	0
COc1ccc(CN2C[C@]3(C=C(C)Cn4c(=O)n(-c5ccccc5)c(=O)n43)N(C(=O)OCc3ccccc3)C2=NC(=O)c2ccccc2)c(OC)c1	-1	-1	-1	1	nt	nt	nt
Fc1ccc(-c2nnc(-c3ccc(Cl)cc3)o2)cc1	2	8	0	2	1	nt	nt
O=C(O)c1ccc2c(c1)OCCCO2	0	2	-1	0	2	nt	nt
CCCn1cc(NC(=O)c2cc(-c3ccccc3)on2)cn1	0	22*	-1	0	3	20*	0
CCN(CC)c1ccc(/C=N/NC(=O)c2ccc(Br)o2)cc1	2	17*	0	2	2	19*	1
CCc1ccc(OCc2ccc(C(=O)OC)o2)cc1	4	17*	-1	1	4	14*	1
O=C1CCCC(O)=C1N=Nc1ccc2c(c1)OCO2	5.9*	14*	-1	0	3	9	1
Cc1ccc(NC(=O)Cn2nnc(-c3ccncc3)n2)cc1C	-3	0	0	0	nt	nt	nt
SMILES	hcDAF12 agonist	hgDAF-12 ag	ssDAF-12 act	DAX1 inh-1	DAX1 inh-2	hgDAF12 ag	LXR ag 2
CCN(CC)CCCNc1ccc(-c2nnc(-c3ccc(OCC(C)C)cc3)o2)cn1	-2	1	-2	0	-2	nt	nt
Clc1ccccc1-c1nnc(-c2ccc3c(c2)OCO3)o1	5.8*	19*	1	4	3	15*	1
CN1C2=NC(c3ccccc3)CC(=O)N2/C(=C\c2ccccc2)C1c1ccccc1C(F)(F)F (stereo not drawn)	-3	1	-1	nt	nt	nt	nt
c1ccc2cc(Cn3ccc4ccc(-c5ccc6ccn(Cc7ccc8ccccc8c7)c6c5)cc43)ccc2c1	-1	1	-1	-1	nt	nt	nt
COc1cccc(OCC(O)CN2CCN(c3ccc(F)cc3)CC2)c1 (stereo not drawn)	0	-3	-1	0	-1	nt	nt
C=CCN1C(=O)[C@@H](CC(=O)NCCC(C)C)[C@]2(C(=O)OCC)CCCCC/C=C/12	-2	5	-1	-1	nt	nt	nt
Cc1ccc(N2Cc3ccccc3OC(C)C2=O)cc1 (stereo not drawn)	1	0	-2	1	0	nt	nt
COc1ccc(CN(CC#Cc2ccccc2)Cc2ccccc2)c(OC)c1	2	2	-1	-1	nt	nt	nt
Cc1cccc(NC(=O)C2CCCN(c3nnc(-n4cccc4)s3)C2)c1C (stereo not drawn)	-1	2	-1	0	nt	nt	nt
Cc1ccc(-n2ncc3c(=O)n(CC(N)=O)cnc32)cc1C	3	3	-1	0	1	nt	nt
CSc1ccc(-c2nnn(Cc3ccc(Br)cc3)n2)cc1	1	2	0	-1	2	nt	nt
CCOC(=O)N1CCC(NC(=O)c2cc3ccccn3n2)CC1	-1	16*	-2	1	0	-1	0
Cc1ccc(NC(=S)c2nc3ccccc3[nH]2)cc1	6.5*	14*	1.0*	3	2	17*	1
Cc1ccc(Nc2ncccc2C(N)=O)cc1	4	14*	0	3	2	13*	1
CC(COc1cccc(Cl)c1)CN1CCC(C(O)(c2ccccc2)c2ccccc2)CC1 (stereo not drawn)	-1	3	-1	0	nt	nt	nt
c1cc2c(cc1-c1csc(NNC3=NCCCCC3)n1)OCCO2	1	15*	0	2	nt	3	0
O=c1c2ccccc2nnn1COc1cccc(Cl)c1	1	13*	-1	2	2	6	0
CC(OC(=O)c1ccc(S(=O)(=O)N2CCCCC2)cc1)C(=O)Nc1ccc(C(N)=O)cc1 (stereo not drawn)	-1	3	-1	0	-1	nt	nt
O=C1N=C(N2CCCC2)S/C1=C\c1ccccc1	-2	1	-1	0	1	nt	nt
CC1(C(=O)Nc2cccc3ccccc23)CCN1C(=O)C1(c2ccccc2)CCCC1 (stereo not drawn)	1	-1	-1	-1	nt	nt	nt
Cc1nnc(NC(=O)c2sc3ccccc3c2Cl)s1	4	16*	0	3	-4	11*	1
